Laboratory results from PubChem BioAssay (NCATS).
Inconclusive results are not listed. Where a call stands in place of a potency, no number is given. Activity calls are given as the source filed them. Unless noted, calls follow the shape of the dose curve; as a rule, active = well fitted curve in the direction sought with a large enough effect; inconclusive = small, poorly fitted or top-dose-only effect, or another doubt; inactive = no such curve, though single readings can be large; an effect the other way counts as inactive or inconclusive.

Assays:
[1] = target: Rap guanine nucleotide exchange factor 3 (Homo sapiens) (UniProt O95398); test: Confirmatory qHTS for antagonist of cAMP-regulated guanine nucleotide exchange factor 3 (EPAC1) (AID 1645880); also: potency is read from the fitted curve at half-maximal effect; nearly all actives have a fitted effect of over 55% in size
Rap guanine nucleotide exchange factor 3 (Homo sapiens), sequence (O95398 whole entry, looked up): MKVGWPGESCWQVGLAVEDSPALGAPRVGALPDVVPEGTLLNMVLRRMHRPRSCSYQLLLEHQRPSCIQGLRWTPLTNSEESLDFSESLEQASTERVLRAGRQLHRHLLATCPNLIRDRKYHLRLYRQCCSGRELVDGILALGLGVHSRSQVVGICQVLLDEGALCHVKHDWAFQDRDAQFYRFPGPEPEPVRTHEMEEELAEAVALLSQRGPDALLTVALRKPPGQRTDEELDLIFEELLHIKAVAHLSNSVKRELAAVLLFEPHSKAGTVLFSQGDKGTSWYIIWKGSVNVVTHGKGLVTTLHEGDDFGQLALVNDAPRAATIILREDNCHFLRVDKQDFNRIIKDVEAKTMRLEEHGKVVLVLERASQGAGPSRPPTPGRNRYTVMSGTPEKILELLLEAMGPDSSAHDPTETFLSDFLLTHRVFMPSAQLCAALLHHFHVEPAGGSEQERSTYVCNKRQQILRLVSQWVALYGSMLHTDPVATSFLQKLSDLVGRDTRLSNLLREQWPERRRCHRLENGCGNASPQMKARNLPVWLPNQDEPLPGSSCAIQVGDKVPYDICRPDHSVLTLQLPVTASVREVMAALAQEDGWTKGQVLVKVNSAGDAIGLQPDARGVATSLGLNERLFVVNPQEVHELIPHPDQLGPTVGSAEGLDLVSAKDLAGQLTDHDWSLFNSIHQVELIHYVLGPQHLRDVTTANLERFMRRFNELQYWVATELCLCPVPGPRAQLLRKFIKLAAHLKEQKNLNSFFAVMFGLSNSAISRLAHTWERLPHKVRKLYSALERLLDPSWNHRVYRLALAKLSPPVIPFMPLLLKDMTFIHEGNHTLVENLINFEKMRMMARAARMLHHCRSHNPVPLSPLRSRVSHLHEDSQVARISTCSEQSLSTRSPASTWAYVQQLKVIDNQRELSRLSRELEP
Method in brief: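 Released BODIPY-GDP fluoresces less than Rap1-bound BODIPY-GDP; the signal is followed at 480/540 nm at 5-min intervals over 30 min, after 5 min at room temperature. Reactions contain 100 nM EPAC1, 250 nM RAP1B-BODIPY-GDP and 50 uM GDP; results are normalized to ATA and DMSO.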

[2] = target: Rap guanine nucleotide exchange factor 3 (Homo sapiens) (UniProt O95398); test: Confirmatory qHTS for agonist of cAMP-regulated guanine nucleotide exchange factor 3 (EPAC1) (AID 1645881);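 also: EPAC1 catalysed release of BODIPY-GDP from Rap1B seen as fluorescence loss; nearly all actives have a fitted effect of over 75% in size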
[3] = target: Rap guanine nucleotide exchange factor 4 (Homo sapiens) (UniProt Q8WZA2); test: Confirmatory qHTS for agonist of cAMP-regulated guanine nucleotide exchange factor 4 (EPAC2) (AID 1645884);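 also: nucleotide exchange releases bodipy-GDP from Rap1 and this lowers its fluorescence; nearly all actives have a fitted effect of over 65% in size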
Rap guanine nucleotide exchange factor 4 (Homo sapiens), sequence (Q8WZA2 whole entry, looked up): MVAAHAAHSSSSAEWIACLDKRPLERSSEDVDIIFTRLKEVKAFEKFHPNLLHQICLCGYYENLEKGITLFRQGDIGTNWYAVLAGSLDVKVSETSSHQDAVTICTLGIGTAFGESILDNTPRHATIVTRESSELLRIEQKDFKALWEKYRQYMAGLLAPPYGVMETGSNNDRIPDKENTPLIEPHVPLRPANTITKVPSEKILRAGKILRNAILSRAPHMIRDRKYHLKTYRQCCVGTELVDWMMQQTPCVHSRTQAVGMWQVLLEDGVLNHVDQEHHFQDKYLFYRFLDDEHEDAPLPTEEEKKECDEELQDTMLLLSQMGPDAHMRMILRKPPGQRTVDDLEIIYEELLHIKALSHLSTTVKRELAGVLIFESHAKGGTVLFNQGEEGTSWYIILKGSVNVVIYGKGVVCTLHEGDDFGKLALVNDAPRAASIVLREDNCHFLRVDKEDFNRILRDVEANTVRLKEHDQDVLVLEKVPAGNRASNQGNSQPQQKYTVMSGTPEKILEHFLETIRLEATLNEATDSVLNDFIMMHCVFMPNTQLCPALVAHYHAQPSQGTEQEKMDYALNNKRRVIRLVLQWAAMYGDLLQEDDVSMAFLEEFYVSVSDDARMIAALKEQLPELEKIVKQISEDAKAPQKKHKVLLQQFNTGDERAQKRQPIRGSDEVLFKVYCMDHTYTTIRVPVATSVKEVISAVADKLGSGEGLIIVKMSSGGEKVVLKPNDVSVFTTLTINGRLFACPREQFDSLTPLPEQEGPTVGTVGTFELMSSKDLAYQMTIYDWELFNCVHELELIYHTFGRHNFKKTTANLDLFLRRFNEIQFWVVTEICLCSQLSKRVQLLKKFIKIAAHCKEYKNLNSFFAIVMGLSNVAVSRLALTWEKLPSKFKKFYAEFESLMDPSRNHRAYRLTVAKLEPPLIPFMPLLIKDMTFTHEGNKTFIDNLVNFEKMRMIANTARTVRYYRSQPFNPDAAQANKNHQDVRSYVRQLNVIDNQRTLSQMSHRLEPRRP

[4] = target: Rap guanine nucleotide exchange factor 4 (Homo sapiens) (UniProt Q8WZA2); test: Confirmatory qHTS for antagonist of cAMP-regulated guanine nucleotide exchange factor 4 (EPAC2) (AID 1645885); also: nearly all actives have a fitted effect of over 25% in size
[5] = target: Rap guanine nucleotide exchange factor 3 (Homo sapiens) (UniProt O95398); test: Counterscreen qHTS for antagonist of cAMP-regulated guanine nucleotide exchange factor 3 (EPAC1) (AID 1645888)
Method in brief: (§1)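 Rap1B-BODIPY-GDP 250 nM + GDP 50 uM; cpds 7-pt, final 9.74 nM–152 uM (activator mode) or from 7.32 nM upwards (inhibitor mode); RT; FI 480/540 nm at 5 and 30 min, then ± cAMP, reread.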

[6] = target: Rap guanine nucleotide exchange factor 3 (Homo sapiens) (UniProt O95398); test: Counterscreen qHTS for agonist of cAMP-regulated guanine nucleotide exchange factor 3 (EPAC1) (AID 1645889); also: nearly all actives have a fitted effect of over 40% in size
Method in brief: as §1

[7] = target: Glutathione peroxidase 1 (Homo sapiens) (UniProt P07203); test: Primary qHTS Assay for Inhibitors of Recombinant Selenoprotein Glutathione Peroxidase 1 (GPX1) (AID 1845191); also: nearly all actives have a fitted effect of over 65% in size
Glutathione peroxidase 1 (Homo sapiens), sequence (P07203 whole entry, looked up): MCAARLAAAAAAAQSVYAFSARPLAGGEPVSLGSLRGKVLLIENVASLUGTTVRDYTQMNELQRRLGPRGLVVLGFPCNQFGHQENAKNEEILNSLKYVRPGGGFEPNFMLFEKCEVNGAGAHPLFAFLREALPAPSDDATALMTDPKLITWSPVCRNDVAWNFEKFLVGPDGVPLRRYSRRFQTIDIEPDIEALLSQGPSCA
Method in brief: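 NADPH consumption tracked by fluorescence at 340/450 nm between t=0 and t=15 min, room temperature. Final mix: 10 nM GPX1, 100 nM glutathione reductase, 1 mM GSH, 0.5 mM NADPH, 0.5 mM cumene hydroperoxide, 0.01% BSA; 30 min compound–enzyme preincubation.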

[8] = target: Phospholipid hydroperoxide glutathione peroxidase GPX4 (Homo sapiens) (UniProt P36969); test: Primary qHTS Assay for Inhibitors of Recombinant Selenoprotein Glutathione Peroxidase 4 (GPX4) (AID 1845192); also: series mostly up to about 50 µM; nearly all actives have a fitted effect of over 65% in size
Phospholipid hydroperoxide glutathione peroxidase GPX4 (Homo sapiens), sequence (P36969 whole entry, looked up): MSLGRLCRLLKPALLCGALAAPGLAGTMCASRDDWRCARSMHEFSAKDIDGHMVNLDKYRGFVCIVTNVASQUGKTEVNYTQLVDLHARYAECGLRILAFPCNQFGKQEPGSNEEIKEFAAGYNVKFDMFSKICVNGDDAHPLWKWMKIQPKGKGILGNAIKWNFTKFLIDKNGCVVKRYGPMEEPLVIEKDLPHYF
Method in brief: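 NADPH consumption followed by fluorescence at 340/450 nm, t=0 and after 15 min at room temperature. Reaction started with cumene hydroperoxide (0.5 mM final) after 30 min compound–GPX4 preincubation; final 200 nM GPX4, 100 nM GR, 1 mM GSH, 0.5 mM NADPH.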

[9] = target: N-terminal Xaa-Pro-Lys N-methyltransferase 1 (Homo sapiens) (UniProt Q9BV86); test: Confirmatory qHTS for Inhibitors of N-terminal methyltransferase 1 (NTMT1): MTaseGlo Assay (AID 1645874); also: nearly all actives have a fitted effect of over 65% in size; also: potency is read from the fitted curve at half-maximal effect
N-terminal Xaa-Pro-Lys N-methyltransferase 1 (Homo sapiens), sequence (Q9BV86 whole entry, looked up): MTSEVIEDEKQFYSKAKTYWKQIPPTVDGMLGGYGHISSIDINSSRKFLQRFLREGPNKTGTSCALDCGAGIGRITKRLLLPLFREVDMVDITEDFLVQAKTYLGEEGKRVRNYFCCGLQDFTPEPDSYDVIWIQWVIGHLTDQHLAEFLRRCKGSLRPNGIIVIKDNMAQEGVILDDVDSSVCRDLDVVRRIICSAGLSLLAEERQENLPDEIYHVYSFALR
Method in brief: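 SPKRIA peptide at 1 uM was methylated by 125 nM NTMT1 using 100 uM SAM over 30 min at room temperature, following a 15 min compound preincubation. Product SAH was detected luminescently.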

[10] = Primary qHTS for inhibitors of nuclear receptor binding SET domain protein 2 (NSD2) in an isogenic RCH-ACV NSD2 p.E1099K mutant (9B) (AID 1645876); also: potency is read from the fitted curve at half-maximal effect; nearly all actives have a fitted effect of over 70% in size
[11] = Primary qHTS for inhibitors of nuclear receptor binding SET domain protein 2 (NSD2) in an RCH-ACV wild type WT cells (2C) (AID 1645877); also: potency is read from the fitted curve at half-maximal effect; nearly all actives have a fitted effect of over 70% in size
[12] = qHTS drug screen for cell cycle checkpoint inhibitors in PARPi-resistant BRCA-mutant ovarian cancer cell lines. (AID 1963452; calls by dose curve; also: potency is read from the fitted curve at half-maximal effect); settings: PEO1/OlaR viability, CellTiter-Glo luminescence, 96 h; for Z-AUC: stronger effect = lower value
Method in brief: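 PEO1, PEO4 and PEO1/OlaR ovarian cancer cells, 600 per well, exposed 96 h at 37C to a dilution series. Viability read by CellTiter-Glo luminescence, normalized to DMSO and empty wells; activity summarized as Z-AUC.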

[13] = qHTS for Inhibitors of Ubiquitin-specific Protease USP2a Using CHOP2 as the Reporter: K633 Counterscreen (AID 652168); also: series mostly up to about 57 µM
Method in brief: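 Detection-system control: fluorescence of K48-linked DiUb-4IQF substrate (100 nM as added) tracked over time, Ex 525/Em 598, with pinned compounds and no enzyme, in pH 8 Tris buffer containing beta-mercaptoethanol and 0.05% Chaps.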

[14] = target: Ubiquitin carboxyl-terminal hydrolase 2 (Homo sapiens) (UniProt O75604); test: qHTS for Inhibitors of Ubiquitin-specific Protease USP2a Using CHOP2 as the Reporter: K484 Substrate (AID 652173); settings: USP2 cleavage of DiUb K48 IQF substrate, fluorescence;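 also: cleavage of internally quenched K48 di-ubiquitin substrate measured as rising fluorescence over time; potency is read from the fitted curve at half-maximal effect; nearly all actives have a fitted effect of over 70% in size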
Ubiquitin carboxyl-terminal hydrolase 2 (Homo sapiens), sequence (O75604 whole entry, looked up): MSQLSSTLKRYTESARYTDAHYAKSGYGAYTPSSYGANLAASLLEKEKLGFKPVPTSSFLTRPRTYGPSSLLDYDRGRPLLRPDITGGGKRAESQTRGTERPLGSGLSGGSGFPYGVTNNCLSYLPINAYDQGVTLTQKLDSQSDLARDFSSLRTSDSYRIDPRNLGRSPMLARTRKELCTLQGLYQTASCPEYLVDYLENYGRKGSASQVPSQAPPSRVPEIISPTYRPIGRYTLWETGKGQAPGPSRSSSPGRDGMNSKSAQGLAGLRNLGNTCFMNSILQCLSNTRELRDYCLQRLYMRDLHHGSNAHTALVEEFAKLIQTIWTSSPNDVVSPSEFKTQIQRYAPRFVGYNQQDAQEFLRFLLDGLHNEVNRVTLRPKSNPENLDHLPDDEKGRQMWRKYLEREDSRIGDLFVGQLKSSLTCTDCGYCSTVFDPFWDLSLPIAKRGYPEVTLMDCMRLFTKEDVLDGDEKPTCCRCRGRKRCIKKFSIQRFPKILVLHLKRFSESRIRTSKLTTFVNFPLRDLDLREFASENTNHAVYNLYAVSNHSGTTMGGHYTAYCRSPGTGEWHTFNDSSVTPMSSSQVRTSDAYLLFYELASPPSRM
Method in brief: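 Kinetic fluorescence (Ex 525/Em 598) tracked cleavage of an internally quenched K48 di-ubiquitin substrate, added as a 100 nM solution. The enzyme was added as a 5 nM USP2 solution before compound pinning, with no-enzyme controls. Buffer: Tris pH 8, beta-mercaptoethanol, CHAPS.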

With `COc1ccccc1NC(=O)CSc1nc(-c2ccc(C(C)(C)C)cc2)c(C#N)c(=O)[nH]1` the Potency [1] was 67.5 µM (active), the Potency [2] was “inactive” and the Potency [3] was “inactive”. For the same compound, the outcome [4] was “inactive [at 12.7 µM]”, the Potency [5] was “inactive” and the Potency [6] was “inactive”.

With `CC(C)(C)c1ccc(-c2nc(SCC(=O)Nc3ccc(Cl)cc3)[nH]c(=O)c2C#N)cc1` the Potency [1] was 84.9 µM (active), the Potency [2] was “inactive” and the Potency [3] was “inactive”. The Potency [4] was “inactive”, the Potency [5] was “inactive” and the Potency [6] was “inactive”.

With `CCN(CC)C(=O)[C@]1(c2ccccc2)C[C@H]1CN` the Potency [7] was “inactive” and the Potency [8] was “inactive”.

For `COc1cccc(NC(=O)CN(CCc2ccccc2)S(=O)(=O)c2ccc(Cl)cc2)c1`, the Potency [9] was 8.51 µM (active).

With `COc1ccc(C(=O)CSc2nc(C)cc(C)c2C(=O)Nc2ccccc2C)cc1` the Potency [9] was “inactive”.

For `C=CC(=O)N1CC[C@@H](Oc2nc(Nc3ccc(N4CCC(N5CCN(C)CC5)CC4)cc3)c(C(N)=O)nc2CC)C1`, the Potency [9] was 4.15 µM (active), the Potency [10] was 0.91 µM (active) and the Potency [11] was 1.62 µM (active). For the same compound, the Potency [7] was “inactive”, the Potency [8] was “inactive” and the Potency [12] was 1.69 µM (active). It also gave a Z-AUC ([12]; measured here: PEO1 parental Z-AUC) of -1.18 and a Z-AUC ([12]; measured here: PEO4 Z-AUC) of -1.49.

In the case of `COc1cccc(-c2n[nH]c3c2C(c2cccc(O)c2)N(C)C3=O)c1` (configuration not stated), the Potency [9] is reported as 44.7 µM (active).

In the case of `Cc1ccc2nc(-c3ccc(O)cc3)c(Nc3ccc(Cl)cc3)n2c1`, the Potency [9] is reported as “inactive”.

With `Cc1cc(F)ccc1S(=O)(=O)Nc1cnccc1C(=O)Nc1nc(-c2ccccc2)cs1` the outcome [13] was “inactive”, the Potency [14] was 0.968 µM (active) and the Potency [9] was 21.8 µM (active).

With `O=C(Nc1onc2c1CCCC2)c1ccccc1` the Potency [9] was “inactive”.

With `N#CNC(=O)c1ccc(-n2cccc2/C=C2\NC(=O)N(CC(=O)Nc3ccc(F)cc3)C2=O)cc1` the Potency [9] was 7.58 µM (active).

For `Clc1ccc(-c2noc3ncnc(NC4CCCCC4)c23)cc1`, the Potency [9] was 15.8 µM (active).
